Many of the other results were omitted from the sample, so hits are more common in it than they were.
Mtb RmlCD inh: M. tuberculosis RmlC/RmlD coupled enzyme inhibitors, primary screen, biochemical, compound mixtures, 384-well, from 1536-well plates; dTDP-4-dehydrorhamnose reductase (Mycobacterium tuberculosis (strain ATCC 25618 / H37Rv)) …; RmlC+RmlD coupled enzyme assay, percent inhibition; primary screen in compound mixtures; inhibition, % at 3.6 µM; 0.03% of 160,000 active; in the data active = inhibition mostly above about 34%, no sharp cut-off
Target sequence (P9WH09 whole entry, looked up): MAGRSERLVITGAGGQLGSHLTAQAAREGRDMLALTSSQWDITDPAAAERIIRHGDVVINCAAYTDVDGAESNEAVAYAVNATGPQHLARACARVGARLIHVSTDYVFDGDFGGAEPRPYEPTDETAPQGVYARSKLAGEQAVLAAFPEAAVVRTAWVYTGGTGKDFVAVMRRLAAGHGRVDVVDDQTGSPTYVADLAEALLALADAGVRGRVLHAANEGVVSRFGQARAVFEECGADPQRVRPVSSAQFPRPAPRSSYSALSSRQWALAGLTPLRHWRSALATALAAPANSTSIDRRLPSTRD
Target sequence (P9WH11 whole entry, looked up): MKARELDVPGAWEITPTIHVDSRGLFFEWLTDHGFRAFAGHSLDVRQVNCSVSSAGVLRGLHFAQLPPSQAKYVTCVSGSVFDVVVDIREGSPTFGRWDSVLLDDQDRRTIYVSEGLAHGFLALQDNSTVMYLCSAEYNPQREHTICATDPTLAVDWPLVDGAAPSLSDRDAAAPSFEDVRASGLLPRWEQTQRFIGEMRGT
YopH PTP inh: YopH tyrosine phosphatase inhibitors, primary screen, biochemical, fluorescence Ex485/Em525 | YopH tyrosine phosphatase [Yersinia enterocolitica] | 0.16% of 140,000 active | inhibition, % (concentration not given with the values) | AID 898, 2007; in the data active = inhibition above about 50%
Hits are given with their value; i = inactive; nt = no result given.

SMILES	Mtb RmlCD inh	YopH PTP inh
CCN(CC)c1ccc(NC(=O)c2cccc(OC)c2)c(C)c1	i	50.7
CC(C)(C)c1cc(OC(=O)c2ccccc2F)ccc1O	i	nt
Cc1ccc(C(=O)N2C(=S)C(c3ccc(F)cc3)=NC23CCN(C)CC3)cc1	i	76.9
CCN1CCN(CCCOc2ccccc2-c2ccccc2)CC1	i	nt
Nn1c(SCC(=O)N2CCOCC2)nnc1C1CC1	i	nt
N#Cc1c(N)n(CCNC(=O)c2cccs2)c2nc3ccccc3nc12	nt	53.7
Cc1nc2ccccc2nc1N/N=C/c1ccc(O)cc1	i	nt
Nc1nnc2c(n1)CCCC2	i	51.8
O=C(NCC1CCCO1)c1coc2nc3ccccc3nc12 (centres undefined)	i	i
CCc1nc(SCC(=O)O)c(C#N)cc1C	i	i
Cn1c(SCC(=O)O)nnc1-c1ccc(NC(=O)c2ccc(Cl)c(Cl)c2)cc1	i	nt
Cc1cc(Br)ccc1SCC(=O)OCC(=O)Nc1ccccc1C#N	i	i
CCc1ccc(-n2c(C)n[nH]c2=S)cc1	i	nt
O=C1c2ccccc2C(=O)C12OC2c1cccc2ccccc12 (centres undefined)	i	98.6
CCCNc1nc2c(c(=O)[nH]c(=O)n2C)n1Cc1ccc(F)cc1	nt	60.1
CCOC(=O)C1(Cc2ccc(Cl)cc2)CCN(C(=O)c2cscn2)CC1	i	nt
COCCCNC(=O)CC(NS(=O)(=O)c1ccc(C)cc1)c1ccco1 (centres undefined)	i	i
CCOC(=O)C(NC(=O)Nc1ccccc1)(OCC)C(F)(F)F (centres undefined)	nt	53.0
Cn1c(SCC2CCCCC2)nnc1-c1ccncc1	i	i
COC(CNC(=O)c1coc2nc3ccccc3nc12)OC	73.9	nt
CCN1C(=C2C(=O)c3ccccc3C2=O)C=Cc2ccccc21	i	i
COc1ccccc1-c1c(C)oc2c(CN3CCN(C)CC3)c(O)ccc2c1=O	nt	i
